# PubChem BioAssay (EPA / NIEHS)
# Inconclusive results are not listed. Activity calls are given as the source filed them. How the source made its calls: active means hit-call score of the fitted dose curve at least 0.9, where 1 is the maximum; inconclusive means response in the unintended direction; inactive means score below 0.9.
# Target: human Janus Kinase 2 (Jak2), JAK2 (gene 3717) (UniProt O60674)
# Assay: NVS_ENZ_hJak2: NovaScreen (NVS) Enzymatic Assay for human Janus Kinase 2 (Jak2) (AID 2283169)
# Experimental: NVS_ENZ_hJak2 is a biochemical, single-readout assay that uses extracted gene-proteins in a cell-free assay. Measurements were taken 1 hour after chemical dosing in a 384-well plate.NVS_ENZ_hJak2 is one of one assay component(s) measured or calculated from the NVS_ENZ_hJak2 assay. It is designed to make measurements of enzyme activity, a form of enzyme reporter, as detected with fluorescence intensity signals by Fluorescence and electrophoretic mobility shift technology.Data from the assay component NVS_ENZ_hJak2 was analyzed into 1 assay endpoint. This assay endpoint, NVS_ENZ_hJak2, was analyzed in the positive analysis fitting direction relative to DMSO as the negative control and baseline of activity. Using a type of enzyme reporter, loss-of-signal activity can be used to understand changes in the enzymatic activity as they relate to the gene JAK2. Furthermore, this assay endpoint can be referred to as a primary readout, because this assay has produced multiple assay endpoints where this one serves a enzymatic activity function. To generalize the intended target to other relatable targets, this assay endpoint is annotated to the kinase intended target family, where the subfamily is non-receptor tyrosine kinase.
# Binding assays used specific radioligands (tritiated, iodinated) with non-radioactive competitive displacement ligands in agonist or antagonist protocols (as indicated) and various reference compounds and inhibitors to titrate specific binding to receptors and transporters. Most enzyme assays (CYPs, kinases, phosphatases, proteases, HDACs) used recombinant protein and specific substrates (fluorescence mostly, some colorimetric and radioactive) and inhibitors, followed by a biochemical separation of substrate and product. All assays for the biochemical HTS were initially run in duplicate at a single concentration (10 uM for CYP450 assays and 25 uM for all others). Assay-chemical combinations meeting a pre-defined threshold (e.g., 30% inhibition and other criteria defined below) were then run in singleton concentration-response format with maximum concentration of 20 uM for CYPs and 50 uM for all others. Each assay was run with positive and negative controls, and concurrent controls on every plate. The follow-up (secondary) screen tested active chemical-pairs in concentration series, as well as a few additional assays not tested in the primary screen, some selected negative inactives, and several cases re-run in the concentration series for confirmatory purposes.
# Sequence of human Janus Kinase 2 (Jak2), JAK2 (gene 3717) (O60674 whole entry, looked up): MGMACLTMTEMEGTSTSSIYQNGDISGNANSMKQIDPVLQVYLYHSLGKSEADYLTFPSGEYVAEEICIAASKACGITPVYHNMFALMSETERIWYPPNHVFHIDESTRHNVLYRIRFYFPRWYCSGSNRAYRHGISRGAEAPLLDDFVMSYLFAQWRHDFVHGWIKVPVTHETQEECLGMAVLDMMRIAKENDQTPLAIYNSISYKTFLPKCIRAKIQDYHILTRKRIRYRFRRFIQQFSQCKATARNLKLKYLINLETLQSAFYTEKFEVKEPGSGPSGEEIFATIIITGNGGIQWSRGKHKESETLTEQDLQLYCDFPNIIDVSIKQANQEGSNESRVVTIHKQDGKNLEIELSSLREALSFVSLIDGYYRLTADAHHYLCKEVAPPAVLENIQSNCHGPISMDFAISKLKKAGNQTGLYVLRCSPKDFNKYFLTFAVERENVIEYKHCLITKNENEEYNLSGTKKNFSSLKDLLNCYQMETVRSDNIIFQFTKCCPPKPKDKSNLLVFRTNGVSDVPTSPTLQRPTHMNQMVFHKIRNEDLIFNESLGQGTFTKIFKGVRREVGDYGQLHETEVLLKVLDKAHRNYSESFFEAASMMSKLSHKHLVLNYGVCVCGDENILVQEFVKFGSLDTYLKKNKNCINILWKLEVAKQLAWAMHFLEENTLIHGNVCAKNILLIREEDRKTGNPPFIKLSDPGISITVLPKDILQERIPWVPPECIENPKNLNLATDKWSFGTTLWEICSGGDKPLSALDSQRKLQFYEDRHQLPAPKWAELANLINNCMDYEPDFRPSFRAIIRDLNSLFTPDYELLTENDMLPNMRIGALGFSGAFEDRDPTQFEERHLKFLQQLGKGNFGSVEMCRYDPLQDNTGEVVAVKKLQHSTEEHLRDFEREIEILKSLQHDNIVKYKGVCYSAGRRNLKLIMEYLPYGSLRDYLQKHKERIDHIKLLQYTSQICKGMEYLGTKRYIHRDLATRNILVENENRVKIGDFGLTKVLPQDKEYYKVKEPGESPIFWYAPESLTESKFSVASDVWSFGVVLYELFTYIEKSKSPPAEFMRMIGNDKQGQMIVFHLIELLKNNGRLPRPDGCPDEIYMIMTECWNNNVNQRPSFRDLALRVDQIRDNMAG
SMILES,outcome,AC50
FC(F)(F)C(F)(F)C(F)(F)C(F)(F)C(F)(F)C(F)(F)CCI,inactive,–
Cc1nc(-c2ccc3c(c2)CCN(CCC2CCC(NC(=O)/C=C/c4ccc(F)cc4)CC2)CC3)no1 (configuration not stated),–,17.1 µM (active)
CCCCCCCCCCCCCCCCCC(=O)O,inactive,–
CC1=C(/C=C/C(C)=C/C=C/C(C)=C/CO)C(C)(C)CCC1,inactive,–

# Target: Collagenase 3 (Homo sapiens) (UniProt P45452)
# Assay: NVS_ENZ_hMMP13: NovaScreen (NVS) Enzymatic Assay for human Matrix Metalloproteinase-13 (MMP13) (AID 2283182)
# Outline: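 Recombinant MMP13 cleaving fluorescent substrate, cell-free, measured 1 h after dosing. Primary duplicate screen at 25 uM; actives tested in concentration-response up to 50 uM; loss of signal relative to DMSO.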
row,SMILES,AC50
1,Cc1nc(-c2ccc3c(c2)CCN(CCC2CCC(NC(=O)/C=C/c4ccc(F)cc4)CC2)CC3)no1 (configuration not stated),5.67 µM (active)
2,Cc1cccc([N+](=O)[O-])c1C,2.06 µM (active)
3,CC1=C(/C=C/C(C)=C/C=C/C(C)=C/CO)C(C)(C)CCC1,18.2 µM (active)
